{"source": "PubChem BioAssay (Tox21)", "note": "Several values for one entry are separate records, joined by “and”; a condition that tells them apart may be missing. Equal entries are not always repeated. Inconclusive results are not listed. Activity calls are given as the source filed them. The call rests on the fitted dose curve; in most records, active means well fitted cell-killing curve with a large enough effect in the repeat runs; inconclusive means weak or mixed curves, or effect the other way; inactive means no such curve, though single readings can be large or run the other way. Potency means the concentration at half of the fitted maximal effect.", "data": [{"test": "qHTS assay for identifying genotoxic compounds that show differential cytotoxicity against isogenic chicken DT40 cell lines with known DNA damage response pathways - Rev3 mutant cell line (AID 743014); further: nearly all actives have a fitted effect of over 55% in size", "settings": "chicken DT40 Rev3-/- viability, CellTiter-Glo, 40 h; series mostly up to 68.4 µM", "excerpt": "National Center for Advancing Translational Sciences [NCATS]\nNIH Chemical Genomics Center [NCGC]\nU.S. Environmental Protection Agency [EPA]\nNational Institutes of Environmental Health Sciences [NIEHS]\nNational Toxicology Program [NTP]\nU.S. Food and Drug Administration [FDA]\nDNA repair pathways play a critical role in cellular homeostasis by repairing DNA damage induced by endogenous processes and xenobiotics. Isogenic chicken DT40 cell lines deficient in different DNA repair pathways can be used to identify genotoxic compounds and aid in characterizing the nature of the DNA damage induced. Two DNA repair-deficient cell lines with disrupted genes, Rad54/Ku70 or Rev3, were used to screen the Tox21 10K compound library. Possible genotoxicity was based on the presence of a significant increase in cytotoxicity in one or more of the DNA repair-deficient cell lines compared to that observed in the parental DNA repair-proficient cell line. CellTiter Glo viability assay (Promega, Madison, WI) was used to measure cell viability in these cells after compound treatment. This assay includes the data from the Rev3 mutant cell line.\nTox21 Assay Protocol Summary:\n300 DT40 mutant cells in 5 uL/well were dispensed into white, solid-bottom 1536-well plates using a Multidrop Combi (ThermoFisher Scientific, Waltham, MA) dispenser. After the assay plates were incubated at 37 C/5% CO2 for approximately 0.5 hour, 23 nL of compounds dissolved in DMSO, positive controls or DMSO only was transferred into the assay plate by a pintool work station (Kalypsys, San Diego, CA). The assay plates were incubated at 37 C/5% CO2 for 40 hours. After 5 uL per well of CellTiter-Glo reagent was added into each well of the assay plates, the plates were incubated for 30 min at room temperature and the luminescence intensity of the plates was measured using a ViewLux (PerkinElmer, Shelton, CT) plate reader.", "values": [{"smiles": "CCc1nn(C)c(C(=O)NCc2ccc(C(C)(C)C)cc2)c1Cl", "Potency": "0.0863 µM (active)"}, {"smiles": "Cn1cc(C2=C(c3cn(C4CCN(Cc5ccccn5)CC4)c4ccccc34)C(=O)NC2=O)c2ccccc21", "Potency": "inactive"}, {"smiles": "CC1(C)CC/C(=C/c2ccc(Cl)cc2)C1(O)Cn1cncn1", "note": "(stereo not given)", "Potency": "60.8 µM (active)"}, {"smiles": "Oc1ccc2ccc3cccc4ccc1c2c34", "Potency": "48.6 µM (active)"}, {"smiles": "CC(=O)C(Cl)(Cl)Cl", "Potency": "16.6 µM (active)"}, {"smiles": "Clc1ccc(C(Cl)(Cl)Cl)c(Cl)c1", "Potency": "inactive"}, {"smiles": "Clc1ccc(C(c2ccccc2Cl)C(Cl)(Cl)Cl)cc1", "note": "(stereo not given)", "Potency": "45.1 µM (active)"}, {"smiles": "CCOP(=S)(OCC)OC(Cl)C(Cl)(Cl)Cl", "note": "(stereo not given)", "Potency": "inactive"}, {"smiles": "CCOCn1c(-c2ccc(Cl)cc2)c(C#N)c(Br)c1C(F)(F)F", "Potency": "2.17 µM (active)"}, {"smiles": "C=CCC1=C(C)C(OC(=O)C2C(C=C(C)C)C2(C)C)CC1=O", "note": "(stereo not given)", "Potency": "16.8 µM (active)"}, {"smiles": "CC(C)[C@H](C(=O)O[C@H](C#N)c1cccc(Oc2ccccc2)c1)c1ccc(Cl)cc1", "Potency": "43.2 µM (active)"}, {"smiles": "Cc1cc(N=Nc2ccccc2C)ccc1N", "Potency": "54.5 µM (active) and 48.6 µM (active)"}, {"smiles": "CCCCOCN(C(=O)CCl)c1c(CC)cccc1CC", "Potency": "9.69 µM (active)"}, {"smiles": "CC(C)(C)OO", "Potency": "inactive"}, {"smiles": "N#C/C=C/C#N", "Potency": "inactive"}, {"smiles": "CC(C)(C)c1ccc(CSc2cnn(C(C)(C)C)c(=O)c2Cl)cc1", "Potency": "0.0193 µM (active)"}, {"smiles": "O=C(NC(=O)c1c(F)cccc1F)Nc1cc(Cl)c(OC(F)(F)C(F)F)c(Cl)c1", "Potency": "inactive"}, {"smiles": "C=CC(=O)OCC(COC(=O)C=C)(COC(=O)C=C)COC(=O)C=C", "Potency": "0.969 µM (active)"}, {"smiles": "COC(=O)N(C(=O)N1CO[C@@]2(C(=O)OC)Cc3cc(Cl)ccc3C2=N1)c1ccc(OC(F)(F)F)cc1", "Potency": "14.8 µM (active)"}, {"smiles": "CN(C)c1ccc(N=Nc2ccccc2)cc1", "Potency": "inactive"}, {"smiles": "Clc1ccc(CSC(Cn2ccnc2)c2ccc(Cl)cc2Cl)cc1", "note": "(stereo not given)", "Potency": "11.4 µM (active)"}, {"smiles": "S=C(SSC(=S)N1CCCCC1)N1CCCCC1", "Potency": "0.531 µM (active)"}, {"smiles": "O=CC(Br)(Br)Br", "Potency": "24.3 µM (active)"}, {"smiles": "O=[N+]([O-])c1cc([N+](=O)[O-])c2ccccc2c1", "Potency": "13.7 µM (active)"}, {"smiles": "CN(C)C(=S)S", "Potency": "1.21 µM (active) and 1.72 µM (active)"}, {"smiles": "BrC(Br)Br", "Potency": "inactive"}, {"smiles": "Clc1ccc(CO/N=C(\\Cn2ccnc2)c2ccc(Cl)cc2Cl)c(Cl)c1", "Potency": "26.6 µM (active)"}, {"smiles": "O=C(CBr)c1ccc(O)cc1", "Potency": "68.6 µM (active)"}, {"smiles": "CCN(CC)C(=S)[S-].CCN(CC)C(=S)[S-].[Zn+2]", "Potency": "1.08 µM (active)"}, {"smiles": "Fc1ccc(Oc2ccnc3cc(Cl)cc(Cl)c23)cc1", "Potency": "68.6 µM (active)"}, {"smiles": "C[C@@H]1O[C@@H](O[C@@H]2C=C3CC[C@@H]4[C@H](CC[C@]5(C)[C@@H](c6ccc(=O)oc6)CC[C@]45O)[C@@]3(C)CC2)[C@H](O)[C@H](O)[C@H]1O", "Potency": "0.101 µM (active)"}, {"smiles": "CCCCCCCCCCCCCC[P+](CCCCCC)(CCCCCC)CCCCCC", "note": "(tested in a mixture with another compound)", "Potency": "3.86 µM (active)"}, {"smiles": "CCCCCCCCCCCCCCCC[N+](C)(C)C", "Potency": "596 nM (active) and 417 nM (active) and 770 nM (active)"}, {"smiles": "CC1(C)[C@H](C(=O)O[C@H](C#N)c2cccc(Oc3ccccc3)c2)[C@@H]1/C=C(\\Cl)C(F)(F)F", "Potency": "50.5 µM (active)"}, {"smiles": "Fc1cccc(Cl)c1CCl", "Potency": "inactive"}, {"smiles": "CC(=O)O[C@H]1CC[C@@]2(C)C(=CC[C@@H]3[C@@H]2CC[C@]2(C)C(=O)CC[C@@H]32)C1", "Potency": "inactive"}, {"smiles": "Cc1cc(C(C)(C)c2cc(C)c(O)c(C)c2)cc(C)c1O", "Potency": "26.4 µM (active)"}, {"smiles": "O=S(=O)(c1ccc(Cl)cc1)c1ccc(Cl)cc1", "Potency": "44.8 µM (active)"}, {"smiles": "BrC(Br)C(Br)(Br)Br", "Potency": "inactive"}, {"smiles": "CCC(C)c1cc([N+](=O)[O-])cc([N+](=O)[O-])c1OC(=O)C=C(C)C", "note": "(stereo not given)", "Potency": "27.3 µM (active)"}]}]}
